From PMC5540273 (PLoS ONE, 2017)

How the values were obtained:
Conditions in all cases: concentration: 1 μM, replicates: in singlicate; n = 1
ADCK4 = tested on: ADCK4
AKT1 = tested on: AKT1
AKT2 = tested on: AKT2
AKT3 = tested on: AKT3
ALK = tested on: ALK
AMPK-alpha1 = tested on: T1, AMPK-alpha1
T1 construct: gene PRKAA1

AMPK-alpha2 = tested on: T2, AMPK-alpha2
T2 construct: gene PRKAA2

ANKK1 = tested on: ANKK1
ARK5 = tested on: T3, ARK5
T3 construct: gene NUAK1

ASK1 = tested on: T4, ASK1
T4 construct: gene MAP3K5
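Also: KINOMEscan kinase panel screen.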

SMILES	%Inh (ADCK4) [%]	%Inh (AKT1) [%]	%Inh (AKT2) [%]	%Inh (AKT3) [%]	%Inh (ALK) [%]	%Inh (AMPK-alpha1) [%]	%Inh (AMPK-alpha2) [%]	%Inh (ANKK1) [%]	%Inh (ARK5) [%]	%Inh (ASK1) [%]
O=C(Nc1n[nH]c2nc(-c3ccccc3O)ccc12)C1CC1 [SB-711880]	17	0	0	0	0	90	0	0	0	0
Cc1ccc(Nc2ccnc(Nc3ccc(C)c(F)c3)n2)cc1O.Cl [GW582868]	74	0	0	0	38	0	0	0	40	0
Cn1cc(-c2ccc3c(c2)CCN3C(=O)Cc2cc(F)cc(C(F)(F)F)c2)c2c(N)ncnc21 [GSK2635225]	10	0	0	0	0	3	21	25	15	0
Cc1cccc(Nc2nc(N[C@H]3CCCC[C@H]3N)ncc2C(N)=O)c1.Cl [GSK986310]	29	0	28	0	61	39	29	95.7	40	0
COC(=O)Nc1nc2ccc(Oc3ccc(CC(=O)Nc4cc(C(F)(F)F)ccc4F)cc3)cc2[nH]1 [GW680903]	42	0	0	0	36	0	0	1	7	3
O=C1NC(=O)C(c2ccccc2Cl)=C1Nc1cccc(Cl)c1 [SB-342409]	0	0	100	0	41	0	11	0	14	8
Nc1cccc(-c2ccc3c(N)n[nH]c3c2)c1 [GSK2193613]	16	0	0	23	0	0	16	16	0	0
CNc1nccc(-c2ccc3c(N)n[nH]c3c2)n1 [GSK2206003]	26	0	0	0	33	0	0	33	0	0
CCNC(=O)/C=C/c1n[nH]c2cc(Sc3ccccc3C(=O)NC)ccc12	0	6	18	3	2	7	14	5	10	0
Nc1ncc(-c2cn[nH]c2)c2scc(-c3ccc4c(c3)CCN4C(=O)Cc3ccccc3)c12 [GSK2593067]	0	0	2	0	0	11	16	1	26	5
CCOc1nccc(-c2c(-c3ccc(F)cc3)ncn2C2CCNCC2)n1 [SB-249175]	8	0	0	16	52	1	5	0	7	0
CN(C)c1ncnc2nc[nH]c12 [SKF-31736]	19	0	0	0	0	0	0	0	0	0
O=C(O)C(F)(F)F.O=c1[nH]ccc2nc(N[C@@H]3CCNC3)nc(Nc3ccc4c(c3)S(=O)(=O)CC4)c12 [GSK2181306]	15	0	0	47	86	89	81	97.4	99.9	0
Cc1ccc(-c2ccc3occ(-c4ccc(S(C)=O)cc4)c3c2)nn1 (stereo not shown)	0	2	12	9	0	0	1	0	16	0
CSc1ccc(NC2=C(c3ccc(Cl)cc3)C(=O)NC2=O)cc1 [SB-317658]	0	9	8	10	0	23	30	3	0	0
Cc1ccc(NC(=O)c2cccc(N3CCCCC3)c2)cc1-c1ccc(C(=O)NCC2CC2)cc1 [GSK1917008]	1	0	8	2	19	0	28	3	28	12

SMILES	%Inh (ADCK4) [%]	%Inh (AKT1) [%]	%Inh (AKT2) [%]	%Inh (AKT3) [%]	%Inh (ALK) [%]	%Inh (AMPK-alpha1) [%]	%Inh (AMPK-alpha2) [%]	%Inh (ANKK1) [%]	%Inh (ARK5) [%]	%Inh (ASK1) [%]
Cc1ccc(NC(=O)c2ccnc(N3CCCCC3)c2)cc1-c1ccc(C(=O)NCC2CC2)cc1 [GW775610]	0	0	0	0	10	19	0	0	2	0
Cn1cc(-c2ccc3c(c2)CCN3C(=O)Cc2cc(F)cc(F)c2F)c2c(N)ncnc21 [GSK2634140]	19	0	0	0	8	18	13	12	20	0
Cc1nn2c(=O)cc(N3CCO[C@H](C)C3)nc2n1Cc1cccc(Cl)c1Cl [GSK2373693]	2	0	7	4	22	0	11	0	0	8
CCNc1nccc(-c2c(-c3ccc(F)cc3)ncn2C2CCN(C)CC2)n1	8	4	0	0	0	0	0	0	0	15
COc1cccc2c(-c3ccncc3)c(-c3ccc(F)cc3)nn12 [GW468513]	38	0	34	5	27	0	18	11	19	0
Nc1ncnc2scc(-c3ccc(NC(=O)Cc4cc(F)ccc4F)cc3)c12.O=C(O)C(F)(F)F [SB-731254-M]	3	0	0	9	18	18	11	49	2	10
Cc1ccc(NC(=O)c2ccc(Cl)c(Cl)c2)cc1-c1ccc(C(=O)Nc2ccncc2)cc1 [GSK1398460]	20	0	15	0	41	21	21	18	10	16
CS(=O)(=O)c1cccc(CNc2nc(Nc3ccc4c(c3)CCC(=O)N4)ncc2C(F)(F)F)c1	4	0	0	0	0	7	0	3	86	0
CC(C)(C)c1ccc(C(=O)Nc2cn3cc(-n4ccnc4)ccc3n2)cc1	19	6	0	0	0	14	0	82	2	80
COC(=O)Nc1nc2cc(Oc3ccc(NC(=O)Nc4cccc(SC)c4)cc3)ccc2[nH]1.Cl [GW697999]	48	0	0	0	25	5	0	10	0	2
N#CC1(c2cccc(C(=O)Nc3cccc(Oc4ccc5nc(NC(=O)C6CC6)sc5n4)c3)c2)CC1	2	27	6	0	15	17	27	0	0	0
CN(C)CCNS(=O)(=O)c1ccc(-c2ccnc3[nH]ccc23)cc1 [GSK977620]	0	57	18	75	50	53	43	0	39	0
c1ccc(Oc2ccc(Nc3ccnc4cc(-c5ccc(CN6CCCCC6)o5)ccc34)cc2)nc1 [GW567143]	8	0	14	0	26	0	0	9	12	0
CC(=O)Nc1cn2nc(Oc3cccc(NC(=O)c4cccc(C(F)(F)F)c4)c3)ccc2n1	9	20	0	16	9	0	8	0	12	0
COc1ccc(NC(=O)c2ccoc2)cc1-c1ccc(C(=O)NCC2CC2)cc1 [GW810437]	0	15	0	0	0	19	0	7	0	30
